# Source: PubChem BioAssay (National Center for Advancing Translational Sciences (NCATS))
# PKM2 inhibitor: PKM2 (human) enzyme inhibition | purified PKM2, ATP generation, Kinase-Glo luminescence | Potency, µM (series often up to 57.5 µM), inactives show top-dose activity change, negative = inhibition, usual class: inhibitors | P14618 | actives 0.058% (n = 260,000); also: potency is read from the fitted curve at half-maximal effect; nearly all actives have a fitted effect of over 60% in size
#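 Coupled luciferase luminescence (Kinase-Glo) detects ATP generated from 0.1 mM ADP and 0.5 mM PEP in imidazole buffer pH 7.2 with KCl, MgCl2; 1 h at room temperature. Enzyme at intermediate activity; normalized to uninhibited and no-enzyme controls.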
# PKM2 inh CRC: confirmation of human pyruvate kinase M2 inhibitors, concentration-response. Potency, µM (titrated, usually from 57.5 µM), for inactives: at the highest dose activity change, negative = inhibition, actives largely listed as inhibitors. actives 50% (n = 55). purified hPK-M2, Kinase-Glo ATP luminescence, 1 h. shares compounds with PKM2 inhibitor
# PKM2 FLuc cs: blocks firefly luciferase, flagging PKM2 inhibitor artifacts; shares compounds with PKM2 inhibitor; Kinase-Glo firefly luciferase, luminescence, 8 min; Potency, µM (top dose mostly 57.5 µM), without a hit: top-dose activity, negative = inhibition, most hits filed as inhibitors; actives 30% (n = 55)
# PKM2 inh LDH: confirmation of human pyruvate kinase M2 inhibitors, coupled readout | purified hPK-M2, LDH-coupled NADH fluorescence kinetic | Potency, µM (top dose mostly 57.5 µM), for inactives: at the highest dose activity change, negative = inhibition, usual class: inhibitors | shares compounds with PKM2 inhibitor | 55 tested, under 10 active
# Numbers without * were called inactive; ? = inconclusive. This is one part of a sample in which hits are shown more often than they occur. Calls follow the shape of the dose curve; as a rule, active = well fitted curve in the direction sought with a large enough effect; inconclusive = small, poorly fitted or top-dose-only effect, or another doubt; inactive = no such curve, though single readings can be large; an effect the other way counts as inactive or inconclusive.
SMILES,PKM2 inhibitor,others
N#CC(C#N)=NNc1ccc(S(=O)(=O)N2CCCC2)cc1,32.3%,
Cc1cc2c(C(C)C)c(O)c(O)c(C=O)c2c(O)c1-c1c(C)cc2c(C(C)C)c(O)c(O)c(C=O)c2c1O,31.5%,
O=c1c2ccccc2[se]n1-c1ccccc1,6.31µM*,PKM2 inh CRC=5.8µM*;PKM2 FLuc cs=20.6µM*;PKM2 inh LDH=?
O=C1c2ccccc2C(=O)N1SC1CCCCC1,35.2%,
Nc1c(C(=O)NC2CCCC2)c2nc3ccccc3nc2n1CC1CCCO1 (stereo unspecified),47.4%,
